# Measured values published in publication PMC7862700, “An all-to-all approach to the identification of sequence-specific readers for epigenetic DNA modifications on cytosine”.
# Key:
# Experiment in all cases: DAPPL (digital affinity profiling via proximity ligation, sequencing); 10 mM Tris-HCl pH 7.5, 50 mM NaCl, 1 mM DTT, 4% glycerol, room temperature, 30 min; GST-TFs on glutathione beads, 16-mer random dsDNA library, 0.1% formaldehyde crosslink after washing; high values mean tight binding
# FLI1 = target: T1, FLI1 (Homo sapiens, UniProt Q01543 1-452); settings: protein: recombinant; tags: N-terminal GST; dsDNA, one strand shown
# T1 sequence: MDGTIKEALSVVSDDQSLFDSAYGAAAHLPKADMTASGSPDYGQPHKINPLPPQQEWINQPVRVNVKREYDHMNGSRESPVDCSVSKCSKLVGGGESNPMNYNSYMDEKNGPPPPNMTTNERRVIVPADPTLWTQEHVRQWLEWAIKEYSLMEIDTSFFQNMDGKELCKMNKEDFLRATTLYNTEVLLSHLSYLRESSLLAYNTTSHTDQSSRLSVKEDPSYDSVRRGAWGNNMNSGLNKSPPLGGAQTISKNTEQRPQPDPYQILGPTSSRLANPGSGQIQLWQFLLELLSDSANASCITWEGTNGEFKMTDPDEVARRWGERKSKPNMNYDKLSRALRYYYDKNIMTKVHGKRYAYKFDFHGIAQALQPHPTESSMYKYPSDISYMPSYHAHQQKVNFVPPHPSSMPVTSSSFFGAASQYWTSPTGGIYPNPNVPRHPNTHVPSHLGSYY
# Summary of the method: (§1)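 A tag-only sample was pooled with DNA-barcoded human transcription factors that had been expressed in yeast as GST fusions and captured on glutathione beads. The pools were incubated for 30 min at room temperature with 200 nmole of a random double-stranded 16-mer DNA library in Tris/NaCl/DTT/glycerol buffer, then washed, crosslinked with 0.1% formaldehyde, proximity-ligated (BsaI/T4 ligase, 1 h, 37 °C), PCR-amplified and sequenced on an Illumina NextSeq500. Binding signal is each hexamer's read frequency for a factor divided by its frequency for the tag-only sample.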
# ELK1 = target: T2, ELK1 (Homo sapiens, UniProt P19419 1-428); settings: protein: recombinant; tags: N-terminal GST; dsDNA, one strand shown
# T2 sequence: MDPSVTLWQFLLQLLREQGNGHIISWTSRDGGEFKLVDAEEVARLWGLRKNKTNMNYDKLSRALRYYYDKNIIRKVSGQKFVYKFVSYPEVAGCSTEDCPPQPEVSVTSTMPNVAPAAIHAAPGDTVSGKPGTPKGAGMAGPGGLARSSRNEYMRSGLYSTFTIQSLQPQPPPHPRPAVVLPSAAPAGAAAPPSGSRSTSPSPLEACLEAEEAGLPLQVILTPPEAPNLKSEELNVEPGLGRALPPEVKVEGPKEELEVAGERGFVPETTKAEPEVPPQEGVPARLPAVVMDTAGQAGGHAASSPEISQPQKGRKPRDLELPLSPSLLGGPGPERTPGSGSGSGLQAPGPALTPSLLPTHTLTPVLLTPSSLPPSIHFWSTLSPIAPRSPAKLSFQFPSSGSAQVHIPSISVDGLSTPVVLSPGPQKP
# Summary of the method: as §1
# GABPA = target: T3, GABPA (Homo sapiens, UniProt Q06546 1-454); settings: protein: recombinant; tags: N-terminal GST; dsDNA, one strand shown
# T3 sequence: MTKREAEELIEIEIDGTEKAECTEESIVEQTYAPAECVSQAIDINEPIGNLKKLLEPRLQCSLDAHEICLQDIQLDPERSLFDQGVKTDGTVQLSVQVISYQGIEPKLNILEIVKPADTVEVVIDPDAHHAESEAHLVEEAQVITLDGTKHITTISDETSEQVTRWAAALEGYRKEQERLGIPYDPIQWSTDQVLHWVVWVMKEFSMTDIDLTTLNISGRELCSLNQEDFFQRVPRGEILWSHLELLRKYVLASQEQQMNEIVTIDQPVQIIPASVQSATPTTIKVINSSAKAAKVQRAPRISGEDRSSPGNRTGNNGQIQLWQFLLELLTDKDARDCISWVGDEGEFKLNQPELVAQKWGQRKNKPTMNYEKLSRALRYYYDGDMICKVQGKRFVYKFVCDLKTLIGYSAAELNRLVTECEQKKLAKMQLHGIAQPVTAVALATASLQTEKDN
# Summary of the method: as §1
# ERG = target: T4, ERG (Homo sapiens, UniProt P11308 1-479); settings: protein: recombinant; tags: N-terminal GST; dsDNA, one strand shown
# T4 sequence: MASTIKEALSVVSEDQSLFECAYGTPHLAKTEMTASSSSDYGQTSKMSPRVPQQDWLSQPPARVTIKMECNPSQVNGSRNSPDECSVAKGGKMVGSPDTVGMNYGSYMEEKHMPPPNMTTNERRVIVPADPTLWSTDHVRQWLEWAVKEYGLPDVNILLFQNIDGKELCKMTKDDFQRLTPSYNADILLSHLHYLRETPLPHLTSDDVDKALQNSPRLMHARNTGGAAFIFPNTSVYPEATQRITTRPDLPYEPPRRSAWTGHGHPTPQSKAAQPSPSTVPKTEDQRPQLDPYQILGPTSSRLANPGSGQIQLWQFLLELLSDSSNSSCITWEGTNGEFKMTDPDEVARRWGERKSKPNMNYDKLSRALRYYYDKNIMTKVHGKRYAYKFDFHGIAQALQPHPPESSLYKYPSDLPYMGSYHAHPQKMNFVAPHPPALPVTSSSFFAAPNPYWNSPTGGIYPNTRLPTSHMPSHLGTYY
# Summary of the method: as §1
# ELF1 = ELF1 (Homo sapiens, UniProt P32519 1-619); settings: protein: recombinant; tags: N-terminal GST; dsDNA, one strand shown
# Chain of ELF1 (P32519 whole entry): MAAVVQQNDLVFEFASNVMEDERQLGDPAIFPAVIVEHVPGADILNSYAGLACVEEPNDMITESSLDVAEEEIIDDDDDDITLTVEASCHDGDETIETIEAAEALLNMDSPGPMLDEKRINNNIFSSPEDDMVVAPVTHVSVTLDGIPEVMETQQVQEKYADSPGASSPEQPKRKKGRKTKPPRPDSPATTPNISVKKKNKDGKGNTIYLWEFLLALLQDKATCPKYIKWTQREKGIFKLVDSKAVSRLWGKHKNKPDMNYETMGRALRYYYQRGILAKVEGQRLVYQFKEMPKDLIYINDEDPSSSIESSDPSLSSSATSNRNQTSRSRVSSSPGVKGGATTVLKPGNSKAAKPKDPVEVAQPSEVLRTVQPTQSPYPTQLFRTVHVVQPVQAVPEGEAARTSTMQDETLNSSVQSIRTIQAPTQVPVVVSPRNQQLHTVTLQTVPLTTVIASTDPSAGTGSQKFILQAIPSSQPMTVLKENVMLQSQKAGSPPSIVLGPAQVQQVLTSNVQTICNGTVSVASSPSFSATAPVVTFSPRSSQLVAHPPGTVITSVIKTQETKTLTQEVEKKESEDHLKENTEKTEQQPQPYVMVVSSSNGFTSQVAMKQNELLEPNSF
# Summary of the method: as §1
# EHF = target: T5, EHF (Homo sapiens, UniProt Q9NZC4 1-300); settings: protein: recombinant; tags: N-terminal GST; dsDNA, one strand shown
# T5 sequence: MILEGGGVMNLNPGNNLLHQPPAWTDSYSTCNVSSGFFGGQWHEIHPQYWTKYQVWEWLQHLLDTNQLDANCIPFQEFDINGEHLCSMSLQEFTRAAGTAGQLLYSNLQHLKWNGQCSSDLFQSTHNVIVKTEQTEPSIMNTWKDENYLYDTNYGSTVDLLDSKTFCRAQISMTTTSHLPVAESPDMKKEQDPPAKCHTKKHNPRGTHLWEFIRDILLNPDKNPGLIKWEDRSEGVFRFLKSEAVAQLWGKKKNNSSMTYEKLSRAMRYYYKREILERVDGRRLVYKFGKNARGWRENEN
# Summary of the method: as §1
# SPI1 = SPI1 (Homo sapiens, UniProt P17947 1-270); settings: protein: recombinant; tags: N-terminal GST; dsDNA, one strand shown
# Summary of the method: as §1
# SPIB = SPIB (Homo sapiens, UniProt Q01892 1-262); settings: protein: recombinant; tags: N-terminal GST; dsDNA, one strand shown
# Chain of SPIB (Q01892 whole entry): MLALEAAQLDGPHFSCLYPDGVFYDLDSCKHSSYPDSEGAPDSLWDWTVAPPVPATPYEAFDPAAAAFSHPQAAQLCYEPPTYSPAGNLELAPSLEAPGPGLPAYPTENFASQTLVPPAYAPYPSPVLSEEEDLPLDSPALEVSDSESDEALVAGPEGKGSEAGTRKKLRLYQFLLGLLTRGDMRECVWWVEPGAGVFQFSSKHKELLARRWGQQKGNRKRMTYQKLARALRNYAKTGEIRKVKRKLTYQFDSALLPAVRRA
# Summary of the method: as §1
# ELK3 = target: T6, ELK3 (Homo sapiens, UniProt P41970 1-407); settings: protein: recombinant; tags: N-terminal GST; dsDNA, one strand shown
# T6 sequence: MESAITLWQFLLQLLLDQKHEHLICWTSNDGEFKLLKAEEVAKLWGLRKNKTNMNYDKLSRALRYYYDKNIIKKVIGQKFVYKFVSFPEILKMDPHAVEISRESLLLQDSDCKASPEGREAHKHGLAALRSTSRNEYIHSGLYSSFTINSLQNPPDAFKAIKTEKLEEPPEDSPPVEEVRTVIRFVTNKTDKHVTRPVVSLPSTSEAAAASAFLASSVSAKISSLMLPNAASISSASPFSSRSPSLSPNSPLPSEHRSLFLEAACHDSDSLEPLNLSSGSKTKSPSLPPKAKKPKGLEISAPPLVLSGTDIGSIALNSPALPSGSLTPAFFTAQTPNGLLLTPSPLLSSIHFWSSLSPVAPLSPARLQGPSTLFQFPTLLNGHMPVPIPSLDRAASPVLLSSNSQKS
# Summary of the method: as §1
# FEV = target: T7, FEV (Homo sapiens, UniProt Q99581 1-238); settings: protein: recombinant; tags: N-terminal GST; dsDNA, one strand shown
# T7 sequence: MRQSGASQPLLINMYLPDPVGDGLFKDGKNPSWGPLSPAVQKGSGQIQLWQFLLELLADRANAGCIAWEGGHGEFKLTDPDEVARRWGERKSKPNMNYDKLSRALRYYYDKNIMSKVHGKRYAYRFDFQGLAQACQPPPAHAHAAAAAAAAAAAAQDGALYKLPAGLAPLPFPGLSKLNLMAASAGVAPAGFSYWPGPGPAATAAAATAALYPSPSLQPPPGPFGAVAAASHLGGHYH
# Summary of the method: as §1
# ETV5 = ETV5 (Homo sapiens, UniProt P41161 1-510); settings: protein: recombinant; tags: N-terminal GST; dsDNA, one strand shown
# Chain of ETV5 (P41161 whole entry): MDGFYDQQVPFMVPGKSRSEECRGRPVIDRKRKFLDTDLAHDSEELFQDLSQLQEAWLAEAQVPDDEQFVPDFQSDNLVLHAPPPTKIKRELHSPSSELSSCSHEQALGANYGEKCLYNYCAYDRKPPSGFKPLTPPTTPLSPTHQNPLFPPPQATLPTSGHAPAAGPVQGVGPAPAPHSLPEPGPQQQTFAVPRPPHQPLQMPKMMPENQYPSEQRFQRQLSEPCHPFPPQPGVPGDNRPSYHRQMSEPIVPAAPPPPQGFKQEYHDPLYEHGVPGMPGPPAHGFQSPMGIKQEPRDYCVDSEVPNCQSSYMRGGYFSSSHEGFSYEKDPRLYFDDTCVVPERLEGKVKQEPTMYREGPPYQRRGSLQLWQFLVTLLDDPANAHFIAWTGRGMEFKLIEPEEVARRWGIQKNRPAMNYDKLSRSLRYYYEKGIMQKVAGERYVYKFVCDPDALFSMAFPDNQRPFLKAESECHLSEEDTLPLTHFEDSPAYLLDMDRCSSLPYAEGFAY
# Summary of the method: as §1
# HSF1 = HSF1 (Homo sapiens, UniProt Q00613 1-529); settings: protein: recombinant; tags: N-terminal GST; chain copies: 3; dsDNA, one strand shown
# Chain of HSF1 (Q00613 whole entry): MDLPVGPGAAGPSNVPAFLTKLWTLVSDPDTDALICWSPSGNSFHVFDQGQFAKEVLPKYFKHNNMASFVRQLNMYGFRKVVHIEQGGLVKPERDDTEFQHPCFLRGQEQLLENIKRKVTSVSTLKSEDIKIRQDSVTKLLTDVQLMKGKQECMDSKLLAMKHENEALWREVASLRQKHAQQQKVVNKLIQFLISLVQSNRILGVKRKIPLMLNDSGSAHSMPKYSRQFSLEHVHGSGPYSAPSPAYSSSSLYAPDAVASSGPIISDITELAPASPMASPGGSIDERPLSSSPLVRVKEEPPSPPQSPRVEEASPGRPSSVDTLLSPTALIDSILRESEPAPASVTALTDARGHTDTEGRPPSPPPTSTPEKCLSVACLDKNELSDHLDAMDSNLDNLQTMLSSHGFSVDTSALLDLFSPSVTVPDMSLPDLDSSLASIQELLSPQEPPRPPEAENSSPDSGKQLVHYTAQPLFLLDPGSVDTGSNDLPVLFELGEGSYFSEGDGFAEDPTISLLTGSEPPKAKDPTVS
# Summary of the method: as §1
# SPIC = target: T8, SPIC (Homo sapiens, UniProt Q8N5J4 1-248); settings: protein: recombinant; tags: N-terminal GST; dsDNA, one strand shown
# T8 sequence: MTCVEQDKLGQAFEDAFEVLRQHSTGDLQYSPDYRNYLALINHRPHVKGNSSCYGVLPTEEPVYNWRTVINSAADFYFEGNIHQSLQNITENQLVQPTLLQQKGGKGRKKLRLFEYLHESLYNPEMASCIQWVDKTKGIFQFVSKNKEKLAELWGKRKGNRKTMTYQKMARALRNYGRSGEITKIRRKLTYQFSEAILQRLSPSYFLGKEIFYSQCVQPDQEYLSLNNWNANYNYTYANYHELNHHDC
# Summary of the method: as §1
# ELF4 = ELF4 (Homo sapiens, UniProt Q99607 1-663); settings: protein: recombinant; tags: N-terminal GST; dsDNA, one strand shown
# Chain of ELF4 (Q99607 whole entry): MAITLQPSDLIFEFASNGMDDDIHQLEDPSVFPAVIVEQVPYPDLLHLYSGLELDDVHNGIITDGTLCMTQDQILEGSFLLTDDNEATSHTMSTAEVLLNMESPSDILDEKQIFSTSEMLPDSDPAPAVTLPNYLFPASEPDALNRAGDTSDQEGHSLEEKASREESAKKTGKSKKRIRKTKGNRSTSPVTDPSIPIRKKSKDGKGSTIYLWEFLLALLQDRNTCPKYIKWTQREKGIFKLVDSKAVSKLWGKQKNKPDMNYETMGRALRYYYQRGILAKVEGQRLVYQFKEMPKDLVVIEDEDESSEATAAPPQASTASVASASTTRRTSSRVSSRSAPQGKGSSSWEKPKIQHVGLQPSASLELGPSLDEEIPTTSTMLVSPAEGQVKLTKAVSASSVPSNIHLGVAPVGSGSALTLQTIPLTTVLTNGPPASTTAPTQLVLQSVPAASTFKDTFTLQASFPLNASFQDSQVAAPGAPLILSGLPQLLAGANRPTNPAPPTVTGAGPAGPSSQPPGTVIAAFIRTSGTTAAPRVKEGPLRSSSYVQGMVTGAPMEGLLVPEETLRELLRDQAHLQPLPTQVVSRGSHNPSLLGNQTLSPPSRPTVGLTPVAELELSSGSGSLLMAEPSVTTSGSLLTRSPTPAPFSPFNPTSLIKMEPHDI
# Summary of the method: as §1
# ELK4 = target: T9, ELK4 (Homo sapiens, UniProt P28324-2 1-405); settings: protein: recombinant; tags: N-terminal GST; dsDNA, one strand shown
# T9 sequence: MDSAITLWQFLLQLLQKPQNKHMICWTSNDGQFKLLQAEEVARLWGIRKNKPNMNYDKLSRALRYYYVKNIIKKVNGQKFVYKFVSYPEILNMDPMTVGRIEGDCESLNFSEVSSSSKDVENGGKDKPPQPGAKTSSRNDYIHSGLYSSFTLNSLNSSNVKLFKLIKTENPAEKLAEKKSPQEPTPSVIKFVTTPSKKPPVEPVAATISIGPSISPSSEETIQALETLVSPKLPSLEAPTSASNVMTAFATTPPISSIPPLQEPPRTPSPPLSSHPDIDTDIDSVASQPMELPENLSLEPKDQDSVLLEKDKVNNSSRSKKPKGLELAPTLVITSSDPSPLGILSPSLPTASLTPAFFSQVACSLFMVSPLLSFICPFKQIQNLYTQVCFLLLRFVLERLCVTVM
# Summary of the method: as §1
# ETV2 = target: T10, ETV2 (Homo sapiens, UniProt O00321 1-342); settings: protein: recombinant; tags: N-terminal GST; dsDNA, one strand shown
# T10 sequence: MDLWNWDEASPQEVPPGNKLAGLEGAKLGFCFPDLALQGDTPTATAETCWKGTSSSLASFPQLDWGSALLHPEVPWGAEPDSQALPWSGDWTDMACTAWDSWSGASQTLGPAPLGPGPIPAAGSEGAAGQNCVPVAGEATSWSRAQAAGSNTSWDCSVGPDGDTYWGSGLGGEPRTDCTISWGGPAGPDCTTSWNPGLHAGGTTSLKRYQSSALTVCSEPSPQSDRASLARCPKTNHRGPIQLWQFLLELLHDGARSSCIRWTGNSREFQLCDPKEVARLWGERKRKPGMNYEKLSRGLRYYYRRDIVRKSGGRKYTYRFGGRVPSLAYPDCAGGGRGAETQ
# Summary of the method: as §1
# ELF3 = target: T11, ELF3 (Homo sapiens, UniProt P78545 1-371); settings: protein: recombinant; tags: N-terminal GST; dsDNA, one strand shown
# T11 sequence: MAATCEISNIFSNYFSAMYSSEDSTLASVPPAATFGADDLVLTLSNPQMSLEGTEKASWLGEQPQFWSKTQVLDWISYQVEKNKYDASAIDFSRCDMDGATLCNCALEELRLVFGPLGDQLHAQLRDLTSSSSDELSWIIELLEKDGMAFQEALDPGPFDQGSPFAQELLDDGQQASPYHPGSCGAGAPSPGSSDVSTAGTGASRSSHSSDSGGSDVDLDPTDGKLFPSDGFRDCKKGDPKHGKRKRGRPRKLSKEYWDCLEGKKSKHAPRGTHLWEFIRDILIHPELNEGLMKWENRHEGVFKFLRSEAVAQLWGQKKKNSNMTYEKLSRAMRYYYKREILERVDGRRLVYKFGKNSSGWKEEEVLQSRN
# Summary of the method: as §1
# CRX = CRX (Homo sapiens, UniProt O43186 1-299); settings: protein: recombinant; tags: N-terminal GST; dsDNA, one strand shown
# Chain of CRX (O43186 whole entry): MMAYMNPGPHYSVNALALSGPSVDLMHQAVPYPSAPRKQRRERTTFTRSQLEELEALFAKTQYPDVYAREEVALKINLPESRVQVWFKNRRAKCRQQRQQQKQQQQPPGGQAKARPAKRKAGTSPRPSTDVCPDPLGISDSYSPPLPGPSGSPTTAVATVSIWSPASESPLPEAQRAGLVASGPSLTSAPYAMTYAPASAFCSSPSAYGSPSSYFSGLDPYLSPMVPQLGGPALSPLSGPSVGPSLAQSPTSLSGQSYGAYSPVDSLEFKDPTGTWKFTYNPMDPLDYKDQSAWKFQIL
# Summary of the method: as §1
# ETV1 = ETV1 (Homo sapiens, UniProt P50549 1-477); settings: protein: recombinant; tags: N-terminal GST; dsDNA, one strand shown
# Chain of ETV1 (P50549 whole entry): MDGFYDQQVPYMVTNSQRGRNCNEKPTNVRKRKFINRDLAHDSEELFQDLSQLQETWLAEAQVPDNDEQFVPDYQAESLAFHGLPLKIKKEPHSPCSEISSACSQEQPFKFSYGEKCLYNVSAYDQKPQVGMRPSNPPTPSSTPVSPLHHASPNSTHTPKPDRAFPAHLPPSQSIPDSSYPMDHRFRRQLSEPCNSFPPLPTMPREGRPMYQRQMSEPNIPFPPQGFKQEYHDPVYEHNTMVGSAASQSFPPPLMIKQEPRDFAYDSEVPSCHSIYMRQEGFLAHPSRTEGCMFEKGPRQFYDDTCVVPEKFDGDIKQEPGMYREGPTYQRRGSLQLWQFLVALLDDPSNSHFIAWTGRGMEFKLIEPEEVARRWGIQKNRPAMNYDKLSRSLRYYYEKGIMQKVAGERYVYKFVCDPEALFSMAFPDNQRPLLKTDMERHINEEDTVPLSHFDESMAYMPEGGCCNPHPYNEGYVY
# Summary of the method: as §1
sequence,measurement,setting,value
TAAAGT,binding signal,FLI1,"1.22 fold enrichment (6-mer frequency, TF over GST control)"
same,binding signal,ELK1,"1.14 fold enrichment (6-mer frequency, TF over GST control)"
same,binding signal,GABPA,"1.24 fold enrichment (6-mer frequency, TF over GST control)"
same,binding signal,ERG,"1.17 fold enrichment (6-mer frequency, TF over GST control)"
same,binding signal,ELF1,"1.18 fold enrichment (6-mer frequency, TF over GST control)"
same,binding signal,EHF,"1.18 fold enrichment (6-mer frequency, TF over GST control)"
same,binding signal,SPI1,"1.21 fold enrichment (6-mer frequency, TF over GST control)"
same,binding signal,SPIB,"1.11 fold enrichment (6-mer frequency, TF over GST control)"
same,binding signal,ELK3,"1.38 fold enrichment (6-mer frequency, TF over GST control)"
same,binding signal,FEV,"1.1 fold enrichment (6-mer frequency, TF over GST control)"
same,binding signal,ETV5,"1.13 fold enrichment (6-mer frequency, TF over GST control)"
same,binding signal,HSF1,"1.37 fold enrichment (6-mer frequency, TF over GST control)"
same,binding signal,SPIC,"1.13 fold enrichment (6-mer frequency, TF over GST control)"
same,binding signal,ELF4,"1.13 fold enrichment (6-mer frequency, TF over GST control)"
same,binding signal,ELK4,"1.27 fold enrichment (6-mer frequency, TF over GST control)"
same,binding signal,ETV2,"1.11 fold enrichment (6-mer frequency, TF over GST control)"
same,binding signal,ELF3,"1.13 fold enrichment (6-mer frequency, TF over GST control)"
same,binding signal,CRX,"1.75 fold enrichment (6-mer frequency, TF over GST control)"
same,binding signal,ETV1,"1.21 fold enrichment (6-mer frequency, TF over GST control)"
